Data: PubChem BioAssay (Tox21)
Several values for one entry are separate records, joined by “and”; a condition that tells them apart may be missing. Equal values may be shown once. Results filed as inconclusive are left out. More than one record can exist for a structure, and the calls need not agree. Activity calls are given as the source filed them. Unless noted, the call rests on the fitted dose curve; in most records, active means well fitted curve in the direction sought with a large enough effect in the repeat runs; inconclusive means weak or mixed curves; inactive means no such curve, though single readings can be large; an effect the other way counts as inactive or inconclusive.

How the values were obtained:
[1] = Caspase-3/7 induction in CHO-K1 cells by small molecules, qHTS cell viability counter screen (AID 1346979); further: nearly all actives have a fitted effect of over 35% in size; further: potency means the concentration at half of the fitted maximal effect
Outline: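 Wild-type CHO-K1 cells (1,500/well) treated with compound after 5 h plating; after 16 h at 37C, viability read as CellTiter-Fluor fluorescence following 1 h reagent incubation, in the same wells as the caspase read.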

[2] = Caspase-3/7 induction in CHO-K1 cells by small molecules, qHTS assay (AID 1346980); further: nearly all actives have a fitted effect of over 15% in size
Outline: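 Wild-type cells were seeded at 1,500 per well and settled 5 hr at 37 C, 5% CO2, then exposed to DMSO-dissolved compounds for 17 hr. Caspase-Glo 3/7 reagent was added, and luminescence was read after 30min at room temperature.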

[3] = Caspase-3/7 induction in HepG2 cells by small molecules, qHTS cell viability counter screen (AID 1346981); further: nearly all actives have a fitted effect of over 30% in size; further: potency means the concentration at half of the fitted maximal effect
Outline: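 The parent HepG2 line is plated at 2,000 cells per well and rested 5 hr before compound pinning from DMSO stocks. Following a 16-hr treatment at 37 C, a fluorogenic live-cell substrate (CellTiter-Fluor) reports viability after 1 hr.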

[4] = biological target: Nuclear receptor subfamily 1 group I member 2 (Homo sapiens) (UniProt O75469); assay: Human pregnane X receptor (PXR) small molecule agonists, qHTS assay (AID 1346982); further: nearly all actives have a fitted effect of over 35% in size; further: potency means the concentration at half of the fitted maximal effect
Outline: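 After plating in 5% charcoal-stripped FBS and a 5 hr rest, PXR-Luc HepG2 cells received compounds in DMSO. Following 24 hr at 37 C, ONE-Glo was added and light output read.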

[5] = biological target: Acetylcholinesterase (Homo sapiens) (UniProt P22303); assay: Acetylcholinesterase (AChE) small molecule antagonists: colormetric cell-based qHTS assay (AID 1347395; calls by dose curve; further: nearly all actives have a fitted effect of over 30% in size)
Outline: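 SH-SY5Y cells attached overnight, exposed to compound 30 min at 37 C, then given DTNB/acetylthiocholine; after 90 min at 37 C, colorimetric thiocholine read gives cellular AChE activity.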

[6] = biological target: Acetylcholinesterase (Homo sapiens) (UniProt P22303); assay: Acetylcholinesterase (AChE) small molecule antagonists: enzyme-based qHTS assay (AID 1347397; calls by dose curve; further: nearly all actives have a fitted effect of over 55% in size); conditions: Potency: AChE enzyme activity inhibition
Outline: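 Tox21 library chemicals are tested in qHTS format against recombinant human AChE. The enzyme, dispensed at 50 mU/mL, sits with compound for 30 min at room temperature. A DTNB–acetylthiocholine cocktail follows, and colour is read after 10 min.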

[7] = biological target: Acetylcholinesterase (Homo sapiens) (UniProt P22303); assay: Acetylcholinesterase (AChE) small molecule antagonists: fluorescence cell-based qHTS assay (AID 1347398; calls by dose curve; further: nearly all actives have a fitted effect of over 50% in size); conditions: Potency: AChE activity
Outline: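 Cellular AChE inhibition: SH-SY5Y cells treated with test chemical for 30 min at 37 C, then acetylthiocholine hydrolysis followed over 40 min at room temperature via thiocholine-reactive Thiolite Green fluorescence (490/520 nm).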

[8] = biological target: Cytochrome P450 2D6 (Homo sapiens) (UniProt P10635); assay: Cytochrome P450 Family 2 Subfamily D Member 6 (CYP2D6) small molecule antagonists: luciferase reporter qHTS assay (AID 1671196); further: nearly all actives have a fitted effect of over 50% in size; further: potency means the concentration at half of the fitted maximal effect
Outline: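 Quantitative HTS of Tox21 chemicals against CYP2D6 using a luminescent proluciferin substrate. After NADPH addition, 1 h room-temperature reaction; luminescence recorded 20 min post detection reagent.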

[9] = biological target: Cytochrome P450 2C19 (Homo sapiens) (UniProt P33261); assay: Cytochrome P450 Family 2 Subfamily C Member 19 (CYP2C19) small molecule antagonists: luciferase reporter qHTS assay (AID 1671197); further: nearly all actives have a fitted effect of over 65% in size; further: potency means the concentration at half of the fitted maximal effect
Outline: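 Relative luminescence units recorded 20 min after the detection reagent stopped a 1 h, 37C CYP2C19 reaction on proluciferin substrate, which was started by NADPH regeneration following 10 min room-temperature compound preincubation; ketoconazole positive control.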

[10] = biological target: Cytochrome P450 2C9 (Homo sapiens) (UniProt P11712); assay: Cytochrome P450 Family 2 Subfamily C Member 9 (CYP2C9) small molecule antagonists: luciferase reporter qHTS assay (AID 1671198); further: nearly all actives have a fitted effect of over 50% in size; further: potency means the concentration at half of the fitted maximal effect
Outline: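 CYP2C9 activity was measured with a P450-Glo proluciferin substrate. Enzyme–substrate mix was held with compound for 10 min at room temperature, then NADPH regeneration solution was added for 1 h at 37C. Luciferin product was read as luminescence.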

[11] = biological target: Cytochrome P450 1A2 (Homo sapiens) (UniProt P05177); assay: Cytochrome P450 Family 1 Subfamily A Member 2 (CYP1A2) small molecule antagonists: luciferase reporter qHTS assay (AID 1671199); further: nearly all actives have a fitted effect of over 50% in size; further: potency means the concentration at half of the fitted maximal effect
Outline: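 Quantitative high-throughput format using the P450-Glo CYP1A2 system. Reaction initiated by NADPH regeneration solution, 1 h at room temperature, then stopped with detection reagent; luminescence measured 20 min later.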

[12] = Caspase-3/7 induction in HepG2 cells by small molecules, qHTS assay (AID 1346978); further: nearly all actives have a fitted effect of over 15% in size; further: potency means the concentration at half of the fitted maximal effect
Outline: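 Wild-type HepG2 cells (2,000/well) were settled 5 h at 37 C, 5% CO2, then exposed to compounds in DMSO for 17 h. Caspase-3/7 activity was read by luminescence 30 min after adding Caspase-Glo 3/7 reagent at room temperature.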

[13] = biological target: Acetylcholinesterase (Homo sapiens) (UniProt P22303); assay: Acetylcholinesterase (AChE) small molecule antagonists: enzyme-based qHTS assay with human liver microsomes (AID 1347399; calls by dose curve; further: nearly all actives have a fitted effect of over 60% in size); conditions: Potency: qHTS inhibition
Outline: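 Recombinant human AChE (50 mU/mL in the enzyme mix) and human liver microsomes (0.25 mg/mL final) were preincubated with compound and NADPH (0.25 mg/mL final) for 30 min at 37 C. Acetylthiocholine/DTNB was then added; thiocholine was read colorimetrically after 10 min at room temperature.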

[14] = biological target: Voltage-gated inwardly rectifying potassium channel KCNH2 (Homo sapiens) (UniProt Q12809); assay: Human Ether-a-go-go-Related Gene (hERG) channel small molecule antagonists: fluorescence cell-based qHTS assay (AID 1671200); further: nearly all actives have a fitted effect of over 50% in size; further: potency means the concentration at half of the fitted maximal effect
Outline: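 hERG-U2OS cells plated overnight at 37 C, loaded with FluxOR II dye 1 h at RT in dark; after 10 min, thallium stimulus added. Fluorescence (480/540 nm) read kinetically for 2 min at 1 s intervals.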

[15] = biological target: Cytochrome P450 3A4 (Homo sapiens) (UniProt P08684); assay: Cytochrome P450 Family 3 Subfamily A Member 4 (CYP3A4) small molecule antagonists: luciferase reporter qHTS assay (AID 1671201); further: nearly all actives have a fitted effect of over 50% in size; further: potency means the concentration at half of the fitted maximal effect
Outline: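 P450-Glo CYP3A4 luminescent assay: compounds preincubated 10 min at room temperature with enzyme and proluciferin substrate, NADPH regeneration added, 1 h room-temperature reaction, stopped with luciferin detection reagent; luminescence read after 20 min. Ketoconazole positive control.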

[16] = biological target: Nuclear receptor subfamily 1 group I member 2 (Rattus norvegicus) (UniProt Q9R1A7); assay: Rat pregnane X receptor (rPXR) activation by small molecules, qHTS assay (AID 1346983); conditions: rPXR luciferase reporter cells, One-Glo luminescence, 24 h; stronger effect = higher value; further: nearly all actives have a fitted effect of over 20% in size
Outline: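 Cell-based rPXR luciferase reporter assay, 2,000 cells per well, rested 5hr at 37 C before compound addition in DMSO, then 24 hr at 37 C. One-Glo reagent was added and luminescence read after 30 min at room temperature.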

[17] = biological target: Nuclear receptor subfamily 1 group I member 2 (Homo sapiens) (UniProt O75469); assay: CYP3A4 induction through human pregnane X receptor (PXR) by small molecules, qHTS assay (AID 1346984); further: nearly all actives have a fitted effect of over 40% in size
Outline: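 Human PXR activation is tracked via CYP3A4 promoter-luciferase in DPX-2 (HepG2) cells. Compounds treat cells for 24hr at 37C, and luminescence is read after One-Glo.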

[18] = biological target: Nuclear receptor subfamily 1 group I member 2 (Homo sapiens) (UniProt O75469); assay: Human pregnane X receptor (PXR) activation by small molecules, qHTS assay (AID 1346985); further: nearly all actives have a fitted effect of over 40% in size
Outline: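 DPX-2 cells (HepG2 co-transfected with a PXR response element and a CYP3A4-promoter luciferase construct) were seeded at 2,000 per well, rested 5 hr at 37C, then exposed to DMSO-dissolved compounds for 24 hr. Activation was read as luciferase luminescence.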
On the % scale 0 is the no-effect control and ±100 the full control effect.

Sequence of Cytochrome P450 1A2 (Homo sapiens) (P05177 whole entry, looked up): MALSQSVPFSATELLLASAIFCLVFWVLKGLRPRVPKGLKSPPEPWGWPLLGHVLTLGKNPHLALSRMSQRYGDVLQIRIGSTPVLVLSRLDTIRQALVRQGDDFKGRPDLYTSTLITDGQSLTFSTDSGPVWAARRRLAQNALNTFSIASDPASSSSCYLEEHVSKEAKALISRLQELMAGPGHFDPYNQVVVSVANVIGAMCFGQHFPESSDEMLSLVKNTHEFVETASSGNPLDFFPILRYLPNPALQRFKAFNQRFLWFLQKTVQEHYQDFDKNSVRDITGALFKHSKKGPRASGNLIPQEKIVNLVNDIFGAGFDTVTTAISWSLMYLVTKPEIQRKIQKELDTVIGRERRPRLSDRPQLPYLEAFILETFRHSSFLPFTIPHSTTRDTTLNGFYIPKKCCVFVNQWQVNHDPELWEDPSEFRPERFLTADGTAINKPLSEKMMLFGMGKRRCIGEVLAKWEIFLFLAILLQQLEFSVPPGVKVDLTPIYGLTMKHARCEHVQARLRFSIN
Sequence of Acetylcholinesterase (Homo sapiens) (P22303 whole entry, looked up): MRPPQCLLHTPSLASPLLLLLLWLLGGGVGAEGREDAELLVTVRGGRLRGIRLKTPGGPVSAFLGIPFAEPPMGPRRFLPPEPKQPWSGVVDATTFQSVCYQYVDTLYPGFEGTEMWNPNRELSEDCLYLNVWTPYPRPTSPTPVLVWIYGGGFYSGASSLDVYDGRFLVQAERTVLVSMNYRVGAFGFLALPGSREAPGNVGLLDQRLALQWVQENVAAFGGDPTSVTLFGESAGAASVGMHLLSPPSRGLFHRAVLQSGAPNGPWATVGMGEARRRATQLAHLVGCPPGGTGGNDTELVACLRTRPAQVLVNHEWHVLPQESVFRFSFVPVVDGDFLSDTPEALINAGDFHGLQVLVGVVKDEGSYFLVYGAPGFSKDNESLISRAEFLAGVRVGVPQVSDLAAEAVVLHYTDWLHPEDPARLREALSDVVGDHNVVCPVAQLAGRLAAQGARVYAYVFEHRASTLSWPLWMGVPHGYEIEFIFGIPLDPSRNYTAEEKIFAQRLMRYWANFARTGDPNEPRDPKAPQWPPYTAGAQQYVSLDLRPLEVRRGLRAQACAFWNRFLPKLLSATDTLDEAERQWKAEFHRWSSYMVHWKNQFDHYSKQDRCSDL
Sequence of Cytochrome P450 2C9 (Homo sapiens) (P11712 whole entry, looked up): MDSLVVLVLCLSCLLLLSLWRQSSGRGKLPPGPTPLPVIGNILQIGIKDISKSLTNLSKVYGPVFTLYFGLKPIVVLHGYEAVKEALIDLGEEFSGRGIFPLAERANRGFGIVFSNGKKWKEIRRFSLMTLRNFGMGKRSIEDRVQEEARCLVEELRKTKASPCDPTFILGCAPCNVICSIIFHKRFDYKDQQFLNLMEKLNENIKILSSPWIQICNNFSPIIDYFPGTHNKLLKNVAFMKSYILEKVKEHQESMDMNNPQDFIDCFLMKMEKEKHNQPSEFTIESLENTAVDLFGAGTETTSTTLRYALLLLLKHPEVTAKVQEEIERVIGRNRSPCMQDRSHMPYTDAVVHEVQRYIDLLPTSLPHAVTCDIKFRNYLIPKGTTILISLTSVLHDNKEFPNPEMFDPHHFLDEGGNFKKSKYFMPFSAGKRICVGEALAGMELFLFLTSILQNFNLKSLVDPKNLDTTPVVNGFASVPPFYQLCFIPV
Sequence of Cytochrome P450 3A4 (Homo sapiens) (P08684 whole entry, looked up): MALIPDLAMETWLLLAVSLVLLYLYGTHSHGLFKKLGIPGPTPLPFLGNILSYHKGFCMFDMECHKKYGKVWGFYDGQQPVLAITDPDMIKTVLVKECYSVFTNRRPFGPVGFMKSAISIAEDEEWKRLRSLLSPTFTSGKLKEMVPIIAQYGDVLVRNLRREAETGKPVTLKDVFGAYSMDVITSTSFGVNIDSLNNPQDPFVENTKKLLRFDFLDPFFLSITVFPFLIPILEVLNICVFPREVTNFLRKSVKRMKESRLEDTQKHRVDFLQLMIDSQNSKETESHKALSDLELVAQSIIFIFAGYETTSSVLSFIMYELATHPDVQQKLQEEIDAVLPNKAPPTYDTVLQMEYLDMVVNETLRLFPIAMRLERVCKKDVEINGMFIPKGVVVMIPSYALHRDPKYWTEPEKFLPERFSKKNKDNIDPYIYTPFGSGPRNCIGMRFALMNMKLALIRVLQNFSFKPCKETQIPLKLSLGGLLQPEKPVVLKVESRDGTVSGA
Sequence of Cytochrome P450 2D6 (Homo sapiens) (P10635 whole entry, looked up): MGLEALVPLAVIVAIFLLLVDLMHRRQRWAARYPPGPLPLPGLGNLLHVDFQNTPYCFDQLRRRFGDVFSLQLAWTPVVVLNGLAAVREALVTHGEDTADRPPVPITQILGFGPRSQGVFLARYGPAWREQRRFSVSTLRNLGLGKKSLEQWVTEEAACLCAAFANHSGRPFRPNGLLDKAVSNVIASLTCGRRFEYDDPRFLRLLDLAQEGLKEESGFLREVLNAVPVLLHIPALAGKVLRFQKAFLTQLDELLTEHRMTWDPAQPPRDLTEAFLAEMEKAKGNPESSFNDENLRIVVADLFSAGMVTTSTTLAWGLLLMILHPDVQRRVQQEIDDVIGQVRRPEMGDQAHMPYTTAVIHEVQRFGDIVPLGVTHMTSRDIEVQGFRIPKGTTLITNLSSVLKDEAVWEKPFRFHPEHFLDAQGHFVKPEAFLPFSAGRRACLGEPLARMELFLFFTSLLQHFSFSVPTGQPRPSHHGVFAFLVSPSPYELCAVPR
Sequence of Voltage-gated inwardly rectifying potassium channel KCNH2 (Homo sapiens) (Q12809 whole entry, looked up): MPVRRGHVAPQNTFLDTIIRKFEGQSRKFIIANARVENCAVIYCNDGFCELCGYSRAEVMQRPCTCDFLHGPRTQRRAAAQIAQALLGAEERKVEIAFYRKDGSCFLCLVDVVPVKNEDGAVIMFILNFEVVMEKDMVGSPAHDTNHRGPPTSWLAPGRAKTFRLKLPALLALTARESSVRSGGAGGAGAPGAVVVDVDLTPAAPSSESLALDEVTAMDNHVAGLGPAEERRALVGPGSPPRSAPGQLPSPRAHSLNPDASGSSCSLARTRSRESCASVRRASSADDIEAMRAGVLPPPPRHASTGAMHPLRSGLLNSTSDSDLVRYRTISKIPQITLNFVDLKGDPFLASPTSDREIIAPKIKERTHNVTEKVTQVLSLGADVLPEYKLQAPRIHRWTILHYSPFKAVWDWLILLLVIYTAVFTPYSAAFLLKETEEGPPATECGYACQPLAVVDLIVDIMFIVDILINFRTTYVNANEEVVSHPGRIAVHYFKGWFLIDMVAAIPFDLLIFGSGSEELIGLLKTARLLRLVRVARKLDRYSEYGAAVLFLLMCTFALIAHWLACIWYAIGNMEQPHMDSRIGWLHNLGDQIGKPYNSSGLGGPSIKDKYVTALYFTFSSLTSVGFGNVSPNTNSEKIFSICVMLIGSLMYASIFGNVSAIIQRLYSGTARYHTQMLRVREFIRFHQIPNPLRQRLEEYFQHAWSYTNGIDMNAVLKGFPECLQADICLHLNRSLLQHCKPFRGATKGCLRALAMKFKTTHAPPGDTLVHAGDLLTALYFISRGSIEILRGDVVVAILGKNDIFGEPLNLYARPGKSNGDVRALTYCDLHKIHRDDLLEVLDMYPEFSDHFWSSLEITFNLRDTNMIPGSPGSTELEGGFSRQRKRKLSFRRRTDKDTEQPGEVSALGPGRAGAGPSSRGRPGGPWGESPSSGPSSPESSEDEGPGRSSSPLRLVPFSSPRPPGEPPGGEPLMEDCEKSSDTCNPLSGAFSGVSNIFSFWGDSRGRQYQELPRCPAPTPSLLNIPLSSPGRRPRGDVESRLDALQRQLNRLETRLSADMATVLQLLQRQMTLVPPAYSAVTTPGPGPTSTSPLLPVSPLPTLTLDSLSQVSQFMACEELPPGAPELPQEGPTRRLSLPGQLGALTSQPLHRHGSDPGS
Sequence of Nuclear receptor subfamily 1 group I member 2 (Rattus norvegicus) (Q9R1A7 whole entry, looked up): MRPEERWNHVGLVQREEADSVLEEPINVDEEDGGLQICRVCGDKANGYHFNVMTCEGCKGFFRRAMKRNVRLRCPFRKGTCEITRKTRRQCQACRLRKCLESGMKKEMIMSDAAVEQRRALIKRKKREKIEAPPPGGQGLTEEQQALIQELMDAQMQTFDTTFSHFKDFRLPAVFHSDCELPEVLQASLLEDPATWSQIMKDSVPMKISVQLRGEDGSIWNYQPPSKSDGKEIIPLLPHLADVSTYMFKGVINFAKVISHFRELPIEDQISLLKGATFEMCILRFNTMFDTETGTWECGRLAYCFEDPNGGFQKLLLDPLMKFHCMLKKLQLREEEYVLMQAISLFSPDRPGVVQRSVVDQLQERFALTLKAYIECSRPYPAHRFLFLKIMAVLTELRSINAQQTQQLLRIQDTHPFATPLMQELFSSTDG
Sequence of Nuclear receptor subfamily 1 group I member 2 (Homo sapiens) (O75469 whole entry, looked up): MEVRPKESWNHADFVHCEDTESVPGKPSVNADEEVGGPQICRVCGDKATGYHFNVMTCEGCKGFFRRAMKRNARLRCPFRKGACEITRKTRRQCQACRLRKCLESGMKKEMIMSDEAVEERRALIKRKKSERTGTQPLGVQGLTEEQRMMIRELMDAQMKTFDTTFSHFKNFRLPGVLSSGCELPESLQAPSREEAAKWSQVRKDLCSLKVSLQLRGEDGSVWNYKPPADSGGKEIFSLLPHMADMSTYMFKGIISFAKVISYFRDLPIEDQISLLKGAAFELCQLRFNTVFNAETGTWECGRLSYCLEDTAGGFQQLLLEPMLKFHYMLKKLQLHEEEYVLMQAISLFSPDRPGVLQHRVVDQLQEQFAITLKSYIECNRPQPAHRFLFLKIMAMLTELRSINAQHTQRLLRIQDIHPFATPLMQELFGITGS

CN(C)c1ccc(C(=O)c2ccc(N(C)C)cc2)cc1
inactive and 35.6 µM (active): Potency [8]
active: Potency [1] 24.3 µM | Potency [3] 48.6 µM | Potency [4] 48.1 µM and 17.2 µM | Potency [9] 8.85 µM and 8.94 µM | Potency [10] 31.7 µM | Potency [11] 17.7 µM and 14.2 µM
inactive: Potency [2] | Potency [5] | Potency [6] | Potency [7]

C=C(C)[C@H]1Cc2c(ccc3c2O[C@@H]2COc4cc(OC)c(OC)cc4[C@@H]2C3=O)O1
active: Potency [1] 175 nM and 770 nM and 7.5 µM | Potency [3] 39.1 µM and 30.6 µM and 5.31 µM | Potency [10] 5.09 µM and 6.33 µM and 9.77 µM
inactive and 38.9 µM (active): Potency [8]
inactive: Potency [12] | Potency [5] | Potency [6] | Potency [7] | Potency [13] | Potency [11] | Potency [14]

CCOc1cc(Oc2ccc(C(F)(F)F)cc2Cl)ccc1[N+](=O)[O-]
inactive: Potency [12] | Potency [2] | Potency [3] | Potency [5] | Potency [6] | Potency [7] | Potency [13] | Potency [14] | Potency [15]
active: Potency [4] 27.6 µM and 17.2 µM | Potency [8] 2.27 µM and 5.64 µM | Potency [9] 5.7 µM and 7.1 µM | Potency [10] 4.53 µM and 6.33 µM | Potency [11] 20 µM

CCCCCc1cc(O)cc(O)c1
inactive: Potency [12] | Potency [2] | Potency [5] | Potency [6] | Potency [7] | Potency [13] | Potency [14]
active: Potency [3] 48.6 µM | Potency [4] 61.4 µM and 30.6 µM | Potency [8] 10.1 µM and 31.7 µM | Potency [9] 3.57 µM and 6.33 µM | Potency [10] 11.3 µM and 31.7 µM | Potency [11] 17.9 µM and 35.6 µM | Potency [15] 5.05 µM and 22.4 µM

Nc1ccc(Cl)cc1N
active: Potency [12] 22.6 µM and 8.89 µM | Potency [3] 7.92 µM | Potency [4] 31.9 µM and 4.33 µM | Potency [8] 32.6 µM | Potency [9] 20.8 µM and 7.1 µM | Potency [10] 32.6 µM | Potency [11] 11.7 µM and 10.9 µM | Potency [15] 26.2 µM and 5.64 µM
inactive: Potency [2] | Potency [5] | Potency [6] | Potency [7] | Potency [14]

N[C@@H](Cc1ccc(N(CCCl)CCCl)cc1)C(=O)O
active: Potency [1] 29.4 µM and 26.6 µM | Potency [3] 26.2 µM | Potency [8] 34.1 µM and 34.7 µM | Potency [9] 8.57 µM and 17.4 µM | Potency [10] 17.1 µM and 27.5 µM
inactive: max activation [16] -1.77% | Potency [14]

Oc1cc(Cl)ccc1Cl
active: Potency [11] 36.6 µM and 31.7 µM
inactive: Potency [12] | Potency [1] | Potency [3] | Potency [4] | Potency [5] | Potency [6] | Potency [13] | Potency [8] | Potency [9] | Potency [10] | Potency [14] | Potency [15]

CNC(=O)N(C)c1nnc(C(C)(C)C)s1
39.9 µM (active) and inactive: Potency [9]
inactive: Potency [12] | Potency [1] | Potency [3] | Potency [5] | Potency [6] | Potency [8] | Potency [10] | Potency [14] | Potency [15]
active: Potency [4] 54.5 µM | Potency [11] 39.9 µM

CCC(C)(C)c1ccc(O)cc1
active: Potency [10] 71.8 µM and 63.3 µM
inactive: Potency [2] | Potency [3] | Potency [4] | max activation [16] -0.805% | outcome [17] | outcome [18] | Potency [5] | Potency [6] | Potency [7] | Potency [13] | Potency [8] | Potency [9] | Potency [11] | Potency [14] | Potency [15]

N#Cc1cc(Br)c(O)c(Br)c1
68.5 µM (active) and inactive: Potency [4]
active: Potency [10] 20 µM and 15.3 µM
inactive: Potency [12] | Potency [3] | Potency [5] | Potency [6] | Potency [7] | Potency [13] | Potency [8] | Potency [9] | Potency [11] | Potency [14] | Potency [15]

CCCCCCCCCCCOC(=O)c1ccccc1C(=O)OCCCCCCCCCCC
inactive: Potency [12] | Potency [1] | Potency [3] | Potency [5] | Potency [6] | Potency [7] | Potency [13] | Potency [8] | Potency [9] | Potency [10] | Potency [11] | Potency [14] | Potency [15]

C[C@]12CCC(=O)C[C@@H]1CC[C@@H]1[C@@H]2CC[C@]2(C)[C@@H](O)CC[C@@H]12
inactive: Potency [12] | Potency [3] | max activation [16] -5.43%
active: Potency [14] 21.6 µM
